Columns and labels:
[1] = test system: E18 rat cortical neuron-glia co-culture; assay: fiber score / MBP score (myelination specific beyond OL differentiation) (ratio); higher = more myelination-specific MBP alignment; conditions: 1 µM; treatment time: 8 days (DIV5-DIV13)
Outline: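 Papain-dissociated primary E18 rat cortical co-cultures, plated at 20,000 cells/well on poly-d-lysine/laminin 96-well plates, were exposed to library compounds at 1 or 5 µM in myelination medium between DIV5 and DIV13. Following fixation in 4 % paraformaldehyde, cultures were stained for MBP, Olig2 and DAPI, and four 10X fields per well were analysed in duplicate wells. Values are the ratio of fiber score (continuous MBP fiber length per Olig2+ nucleus) to MBP score (thresholded MBP area × intensity per Olig2+ nucleus).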

[2] = test system: E18 rat cortical neuron-glia co-culture; assay: myelination (MBP fiber length per Olig2+ nucleus), % of 1 µM DAPT response (DMSO = 0) (% of DAPT); higher = more myelination, active = 50 or more; conditions: treatment time: 8 days (DIV5-DIV13)
Outline: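 Myelination, expressed as continuous straight MBP fiber length per Olig2+ nucleus, was normalised to 0.1 % DMSO as 0 and a 1 µM positive control as 100. The cultures were primary E18 rat cortical co-cultures dissociated with papain and plated at 20,000 cells/well on poly-d-lysine/laminin-coated 96-well plates. They received library compounds at 1 or 5 µM in myelination medium between DIV5 and DIV13. Analysis covered four 10X fields per well in duplicate wells after 4 % paraformaldehyde fixation and immunostaining for MBP and Olig2 with DAPI.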

| Compound | fiber score / MBP score [1] | myelination ([2]; 1 µM) | myelination ([2]; 5 µM) |
| --- | --- | --- | --- |
| O=C1CCc2ccc(OCCCCN3CCN(c4cccc(Cl)c4Cl)CC3)cc2N1 [Aripiprazole] | 0.301 | -54.9 (inactive) | – |
| CC(C)(C)NC(=O)[C@@H]1C[C@@H]2CCCC[C@@H]2CN1C[C@@H](O)[C@H](Cc1ccccc1)NC(=O)[C@H](CC(N)=O)NC(=O)c1ccc2ccccc2n1 [Saquinavir] | 0.889 | 3.19 (inactive) | < -37.3 (inactive) |
| CCN(CC)C(=S)SSC(=S)N(CC)CC [Disulfiram] | 1.15 | 148 | – |
| O=C(NCC1CCCCN1)c1cc(OCC(F)(F)F)ccc1OCC(F)(F)F (stereo not given) [Flecainide] | – | – | < -49.1 (inactive) |
| CC1(C)O[C@@H]2C[C@H]3[C@@H]4CCC5=CC(=O)C=C[C@]5(C)[C@@]4(F)[C@@H](O)C[C@]3(C)[C@]2(C(=O)CO)O1 [Azmacort] | 0.687 | -5.49 (inactive) | – |
| O=c1c(-c2ccccc2)c1-c1ccccc1 [Diphenylcyclopropenone] | 0.809 | -43.4 (inactive) | – |
| O=c1[nH]cc(F)c(=O)[nH]1 [5-Fluorouracil] | 1.24 | 174 | – |
| Nc1nc(O)c2ncn(CCC(CO)CO)c2n1 [Penciclovir] | 0.784 | 3 (inactive) | < -37.3 (inactive) |
| CC/C(=C(\c1ccccc1)c1ccc(OCCN(C)C)cc1)c1ccccc1 [Tamoxifen] | 0.507 | -18.7 (inactive) | – |
| COc1cccc2c1C(=O)c1c(O)c3c(c(O)c1C2=O)C[C@@](O)(C(=O)CO)C[C@@H]3O[C@H]1C[C@H](N)[C@H](O)[C@H](C)O1 [Adriamycin] | – | < -51.2 (inactive) | – |
| CS(=O)(=O)c1ccc(-c2cc(Br)sc2-c2ccc(F)cc2)cc1 | 0.92 | 8.65 (inactive) | – |
| C[C@@H]1C[C@H]2[C@@H]3CCC4=CC(=O)C=C[C@]4(C)[C@@]3(F)[C@@H](O)C[C@]2(C)[C@@]1(O)C(=O)CO [Dexamethasone] | 0.824 | -36.6 (inactive) | < -84.9 (inactive) |
| CC#C[C@]1(O)CC[C@H]2[C@@H]3CCC4=CC(=O)CCC4=C3[C@@H](c3ccc(N(C)C)cc3)C[C@@]21C [Mifepristone] | 0.755 | -23 (inactive) | – |
| CCc1c2c(nc3ccc(OC(=O)N4CCC(N5CCCCC5)CC4)cc13)-c1cc3c(c(=O)n1C2)COC(=O)[C@]3(O)CC [Irinotecan] | 2.03 | 255 (active) | – |
| C=CCc1ccc(O)c(-c2ccc(O)c(CC=C)c2)c1 [Honokiol] | 0.744 | -2.87 (inactive) | – |
| Cc1c2oc3c(C)ccc(C(=O)N[C@@H]4C(=O)N[C@H](C(C)C)C(=O)N5CCC[C@H]5C(=O)N(C)CC(=O)N(C)[C@@H](C(C)C)C(=O)O[C@@H]4C)c3nc-2c(C(=O)N[C@@H]2C(=O)N[C@H](C(C)C)C(=O)N3CCC[C@H]3C(=O)N(C)CC(=O)N(C)[C@@H](C(C)C)C(=O)O[C@@H]2C)c(N)c1=O [Dactinomycin] | – | < -33.5 (inactive) | < -33.5 (inactive) |
| Clc1ccc(COC(Cn2ccnc2)c2ccc(Cl)cc2Cl)c(Cl)c1 (stereo not given) [Miconazole] | 0.482 | -12.3 (inactive) | – |
| CN(CCCN1c2ccccc2CCc2ccccc21)CC(=O)c1ccc(Cl)cc1 [Lofepramine] | 0.564 | -18.3 (inactive) | – |
| Clc1ccc(COC(Cn2ccnc2)c2ccc(Cl)cc2Cl)cc1 (stereo not given) [Econazole] | 0.731 | 0.139 (inactive) | – |
| Cc1ccc(O)c([C@H](CCN(C(C)C)C(C)C)c2ccccc2)c1 [Tolterodine] | 0.747 | -15.9 (inactive) | – |
| COc1cccc2c1C(=O)c1c(O)c3c(c(O)c1C2=O)C[C@@](O)(C(=O)CO)C[C@@H]3O[C@H]1C[C@H](N)[C@H](O)[C@H](C)O1 [Doxorubicin] | – | – | < -69.3 (inactive) |
| C=C(CC)C(=O)c1ccc(OCC(=O)O)c(Cl)c1Cl [Ethacrynic Acid] | 2.03 | 32.2 (inactive) | – |
| CN1[C@@H]2CC[C@H]1C[C@@H](OC(c1ccccc1)c1ccccc1)C2 [Benzatropine] | – | < -84.9 (inactive) | – |
| OCCN1CCN(CCCN2c3ccccc3Sc3ccc(C(F)(F)F)cc32)CC1 [Fluphenazine] | 0.784 | 3 (inactive) | < -37.3 (inactive) |
| CC(C)(O)c1ccccc1CC[C@@H](SCC1(CC(=O)O)CC1)c1cccc(/C=C/c2ccc3ccc(Cl)cc3n2)c1 [Montelukast] | 0.64 | -10.2 (inactive) | – |

Source: the supplement of paper PMC4840960
